H9c2 protect – modulators protecting cardiomyocytes from myocardial damage; H9c2 cardiomyocytes, H2O2 injury protection, ATPLite, 2 h; protection from H2O2 cell death, % at 20 µM; 0.63% of 360,000 active; AID 588492;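 active means compounds giving at least 50% protection of heart cells from peroxide-induced death in the single-dose screen, raw or plate-pattern-corrected value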;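 further: 0% = DMSO wells with peroxide and 100% = DMSO wells without peroxide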
aDG glyco up – increases alpha dystroglycan glycosylation. activation, % at 10 µM. Pro5-aDG cells, alpha-DG glycosylation AlphaScreen (IIH6); 0% Pro5, 100% B10-LARGE cell signal. AID 624168. 0.22% of 360,000 active;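 active means activation of at least 8% versus controls, or a plate z-score of at least 8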;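 further: Pro5 are CHO cells carrying HIG-tagged alpha-DG that lacks glycosylation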
Mot1-301 SUMO – inhibitors of SUMOylation pathway: yeast Mot1-301 growth rescue | S. cerevisiae Mot1-301 growth rescue, ATP luminescence, 38.5C; percent above DMSO median, 100 means doubled | growth rescue, % at 18.8 µM | 1% of 320,000 active | AID 2716;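 active means every valid replicate shows activation above 250% relative to neutral control wells; inactive means the rest, any valid replicate at or below 250%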;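 further: OY570 slx delta 5 strain wells were the positive control but not used for scaling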
CR mimetic SO – lowers age-related superoxide in aged yeast cells. S. cerevisiae aged cells, superoxide DHE fluorescence; hits give low values. superoxide response (% of plate mean), % at 10 µM. 0.18% of 330,000 active;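 active means superoxide response under a set limit, about three screen SD below normal, cut at about 65% in these data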;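 further: yeast aged for seven days with compound at 30 °C before DHE staining; 100% = average MFI of all compound-treated wells on the plate with controls excluded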
MPTP block – blocks calcium-induced mitochondrial swelling; isolated mouse mitochondria, Ca2+ swelling absorbance, 30 min; inhibition, % at 10 µM; 1.4% of 360,000 active;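 active means inhibition of 50% or more, scaled per plate between neutral and stimulator controls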;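 further: 0% = DMSO wells given calcium and 100% = 1 mM EGTA wells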
FAS-TE inh – inhibitors of human fatty acid synthase thioesterase domain. recombinant FAS-TE, OMFH fluorogenic substrate, fluorescence endpoint. P49327. 0.67% of 360,000 active. inhibition, % at 15 µM. AID 602261;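 active means compounds whose normalised, plate-corrected inhibition of enzyme fluorescence in the single-dose primary screen is 50% or more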;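 further: 0% = DMSO with enzyme and 100% = substrate without enzyme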
Active calls of the source: *; i = inactive; / = no result given. The list is not random: actives were taken first. Their share in the collection is about 3.8%.

SMILES | H9c2 protect | aDG glyco up | Mot1-301 SUMO | CR mimetic SO | MPTP block | FAS-TE inh
CC(=O)Nc1nc(C)c(-c2csc(Nc3cccc([N+](=O)[O-])c3)n2)s1 | 43.5 | -0.4 | -10.2 | 103.8 | 2.3 | 7.3
COc1ccc(CN2CSC(=S)N(Cc3ccc(OC)cc3)C2)cc1 | -0.6 | 0.2 | 328.2* | 110.2 | 6.0 | 27.9
Cc1ccc2nsnc2c1S(=O)(=O)N(Cc1cc2cccc(C)c2[nH]c1=O)CC1CCCO1 (configuration not stated) | 80.0* | -0.7 | 26.1 | 76.4 | -2.4 | -3.5
C#CCOCCOCCOCCNc1nc(N2CCN(C(=O)[C@H]([C@@H](C)CC)n3cc(CCCN=C(N)N)nn3)CC2)nc(N2CCN(C(=O)[C@H]([C@@H](C)CC)n3cc(CCC(=O)O)nn3)CC2)n1 | 1.5 | 0.2 | / | / | -0.5 | -12.1
O=C(CN1CCN(c2ccccn2)CC1)Nc1ccc([N+](=O)[O-])cc1C(=O)Nc1ccccc1F | 62.9* | 0.2 | 1.2 | i | -0.2 | 32.1
O=C(C[n+]1ccc2ccccc2c1)Nc1cc(C(F)(F)F)ccc1Cl | 12.1 | 0.2 | 3.5 | 58.6* | -1.7 | -7.4
S=c1[nH]nc(-c2cc(-c3ccccc3)n[nH]2)n1/N=C/C(Br)=C/c1ccccc1 | -0.2 | -0.4 | 538.9* | 91.4 | 5.7 | 19.3
O=c1cc(-c2ccncc2)oc2c1ccc1ccccc12 | 66.5* | 0.0 | 7.5 | 103.6 | 0.7 | 6.1
Cc1ccc(C(=O)OCC(=O)Nc2sccc2C(N)=O)cc1NC(=O)c1ccco1 | 94.0* | -0.3 | -6.2 | 97.0 | 0.3 | 23.8
O=C(c1cccnc1)N1CCC(Oc2ccc(C(=O)N3CCCC(O)C3)cc2)CC1 (configuration not stated) | 3.0 | -0.3 | -2.8 | 92.6 | -1.9 | -4.6
CC1(C(=O)Nc2cccc(OC(F)(F)F)c2)Cc2c(-c3ccc(C(N)=O)cc3)ccnc2O1 (configuration not stated) | 55.5* | 0.3 | / | / | -0.7 | 11.2
CC(=O)N=c1c(C#N)cc2c(=O)n3ccccc3nc2n1Cc1ccccc1 | 3.6 | 0.1 | -11.1 | 100.7 | 0.2 | 54.1*
CC(C)Cc1ccccc1O | / | / | -5.0 | 109.0 | / | /
CSc1nnc(-c2ccc(S(=O)(=O)N3CCOCC3)cc2)n1CC1CCCO1 (configuration not stated) | 1.8 | -0.1 | 333.4* | 105.3 | 1.1 | -9.2
CCOC(=O)c1cnc(SC)nc1Oc1cccc(NC(=O)c2cccc(Cl)c2Cl)c1 | 71.2* | 0.2 | -9.2 | 97.9 | 2.4 | 24.3
CCc1noc(C)c1C(=O)Nc1nnc(CC(C)C)s1 | 4.3 | 0.0 | -9.8 | 96.5 | 1.3 | -6.3
COc1ccccc1[C@]1(C)ON(c2ccccc2C(F)(F)F)C1=O | -6.9 | 1.1 | 296.4* | 81.7 | 0.9 | 10.2
CCOC(=O)c1c(NC(=O)c2nn(CC)cc2Br)sc2c1CCCCC2 | -15.0 | 0.0 | 857.9* | 106.2 | 2.5 | 27.3
O=C(CSc1nc(-c2ccccc2)nc2c1Cc1ccccc1O2)Nc1ccccc1 | / | / | 57.3 | 106.4 | / | /
COc1ccc(/C=N/NC(=O)c2ccn[nH]2)cc1COc1ccc(Cl)cc1 | 63.2* | 0.1 | 0.6 | 114.2 | -0.5 | -66.3
COc1ccccc1C(=O)Nc1nnc(S(=O)(=O)N2CCCCCC2)s1 | -12.0 | -0.2 | 336.7* | 96.8 | 0.4 | -0.7
CCc1nnc(NC(=O)c2ccc(S(=O)(=O)N(CC)Cc3ccccc3)cc2)o1 | 26.8 | 1.0 | -3.9 | 100.0 | -7.3 | -2.3
COc1ccc(C(=O)Nc2nncs2)cc1S(=O)(=O)N1CCOCC1 | 5.4 | 0.0 | 107.9 | 99.6 | -0.7 | -7.0
COc1cccc(/C=N/NC(=O)CC(C)O)c1OC/C=C/c1ccccc1 (configuration not stated) | 8.3 | 0.7 | -12.3 | 105.7 | -0.5 | -2.9
COc1ccc(/C=C/C(=O)NC(=S)NNC(=O)Cc2cccs2)cc1 | 12.0 | 1.0 | / | 58.4* | 7.6 | -3.2
Cc1cc(C)c(C(=O)CC(=O)c2ccccc2Cl)c(O)c1 | 50.6* | 1.1 | -8.7 | 99.6 | 1.8 | 11.7
Cc1cccc(NC(=O)CSc2nnc(C)c(=O)n2N)c1 | -3.9 | 0.0 | 461.1* | 104.3 | -0.5 | -8.5
CCCCC1SC(N)=NC1=O (configuration not stated) | 1.3 | 0.0 | / | / | 0.5 | -4.6

Screening data from PubChem BioAssay.
